Experimental data published in PubChem BioAssay AID651598 (Sanford-Burnham Center for Chemical Genomics, 2012).
Values joined by “and” are separate entries in the source; they are usually repeats but may differ in a detail not shown here. Equal entries are not always repeated.

Molecular target: Apelin receptor (Homo sapiens) (UniProt P35414)
Test: apelin receptor (APJ) antagonists, SAR follow-up, counter-screen for CXCR6 antagonist project, cell-based, beta-arrestin, DiscoveRx, panel, CHO-K1 (AID 651598)
Details: CHO-K1 PathHunter beta-arrestin luminescence, antagonist mode; run 1, at 80 µM (top of the series)

Chain of Apelin receptor (Homo sapiens) (P35414 whole entry, looked up): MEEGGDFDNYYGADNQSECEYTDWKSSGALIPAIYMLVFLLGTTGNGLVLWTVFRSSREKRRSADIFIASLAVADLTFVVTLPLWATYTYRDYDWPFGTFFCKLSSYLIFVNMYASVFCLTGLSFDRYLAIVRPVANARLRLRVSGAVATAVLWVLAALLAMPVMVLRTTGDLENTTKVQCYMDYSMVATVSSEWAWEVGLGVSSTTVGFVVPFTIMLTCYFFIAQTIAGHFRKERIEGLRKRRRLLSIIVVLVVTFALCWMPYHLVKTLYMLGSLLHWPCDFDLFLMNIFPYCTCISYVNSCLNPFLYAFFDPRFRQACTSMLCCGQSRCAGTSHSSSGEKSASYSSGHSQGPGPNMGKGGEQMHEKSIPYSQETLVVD

Row | Structure (SMILES) | inhibition
1 | COc1cc(C(=O)NC2CCN(CC(=O)Nc3ccccc3)CC2)cc(OC)c1OC | -17.6%
2 | COc1cc(C(=O)NC2CC3CCCC(C2)N3CC(=O)Nc2ccccc2)cc(OC)c1OC (stereo not drawn) | -17.1% and -7.52% and 20.1%
3 | COc1cc(C(=O)NC2CC3CCC(C2)N3CC(=O)Nc2ccccc2)cc(OC)c1OC (stereo not drawn) | 15.6% and 6.78%
